# Source: PubChem (several laboratories)
# A selection: hits, their analogues and other compounds. The true share with any hit is near 4.1%.
# 697 NFkB inh: inhibitors of PMA/ionomycin-induced NF-kB reporter, 697 cells, primary screen, B-cell NF-kB inhibitor project, cell-based, luminescence, uHTS | 697 B-cell NF-kB luciferase reporter, 16 h | 0.33% of 330,000 active | inhibition, % at 4 µM; in the data active = inhibition above about 35%
# Mdm2-MdmX inh: inhibitors of human Mdm2-MdmX association, primary screen, cell-based, luminescence, split luciferase, SaOS-2, uHTS; 3% of 330,000 active; AID 485346, 2010; inhibition, % at 8 µM; SaOS-2 split-luciferase Mdm2/MdmX complementation;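 active = inhibition of at least 50% at 8 µM in the primary screen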
# Jurkat NFkB inh: inhibitors of induced NF-kB luciferase reporter, primary screen, TCR NF-kB activation inhibitor project, cell-based, luminescence, uHTS; Jurkat, PMA/ionomycin-induced NF-kB luciferase reporter; inhibition, % at 4 µM; 0.53% of 330,000 active; AID 435003, 2010; in the data active = inhibition above about 50%
# aSyn UTR inh: MLPCN primary screen, SNCA 5' untranslated region. inhibition, % (tested at 7.5 µM). 0.82% of 300,000 active. alpha-synuclein 5'UTR reporter, inhibitor activity; in the data active = inhibition above about 60%;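 note: H4 neuroglioblastoma cells stably carrying SNCA 5'UTR luciferase fusion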
# Gli-Sufu antag: Gli-Sufu pathway antagonists, primary screen, luciferase luminescence, Sufu-KO-LIGHT cells, uHTS; AID 588413, 2011; 0.74% of 340,000 active; inhibition, % at 5 µM; Sufu-KO-LIGHT fibroblasts, Gli luciferase reporter luminescence;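 active = inhibition above about 55%, limit read from the data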
# KLF5 inh: KLF5 expression inhibitors, primary screen, DLD-1 cells, luminescence; DLD-1 KLF5 promoter-luciferase reporter; inhibition, % at 5 µM; 0.23% of 290,000 active;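 active = inhibition above a per-plate limit of that plate's mean compound inhibition plus 3 SD, cut at about 60% in these data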;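 note: higher means less KLF5 promoter-driven luciferase light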
# Mdm2 MdmX conf: Mdm2-MdmX complex disruptors, retested hits, confirmation, luminescence, single concentration; shares compounds with Mdm2-MdmX inh; Mdm2-MdmX binding, luminescent assay; inhibition, % at 8 µM; 55% of 10,000 active; AID 489028, 2010; in the data active = inhibition above about 40%
# Full FLuc ctr: full-length luciferase signal inhibition, confirmation, counter-screen for Mdm2/MdmX interaction inhibitor project, cell-based, single concentration, SaOS-2; 77% of 6,200 active; SaOS-2 full-length luciferase counterscreen, luminescence; shares compounds with Mdm2-MdmX inh; inhibition, % at 8 µM;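 active = mean inhibition at 8 µM reaching about 37%, which flags the compound as non-specific, limit read from the data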;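 note: p53-null SaOS-2 cells with luciferase driven by a doxycycline-inducible promoter; compound on cells about two nights before reading with doxycycline added after day one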
# Hits are given with their value; - = inactive; ? = inconclusive; . = no result given; ! = not active in a repeat.
SMILES,697 NFkB inh,Mdm2-MdmX inh,Jurkat NFkB inh,aSyn UTR inh,Gli-Sufu antag,KLF5 inh,Mdm2 MdmX conf,Full FLuc ctr
Oc1ccc(Cl)c2cccnc12,.,.,.,.,-,.,.,.
Cc1cccc(OCCn2c(NC(=O)c3ccco3)nc3ccccc32)c1,-,51,-,-,-,-,41,59
Cc1noc(C)c1CSc1nc2ccccc2nc1NS(=O)(=O)c1ccc(Cl)cc1,-,63,-,-,-,-,-,.
COc1cccc(/C=C2\SC(=S)N(CCCC(=O)Nc3cc(C)on3)C2=O)c1,-,52,-,-,-,-,58,70
S=C1SCN(Cc2cccnc2)CN1Cc1cccnc1,-,79,-,-,-,-,77,56
CCc1nccn1CCC(=O)NC1CCCc2c1cnn2-c1ccc(F)cc1F (centres undefined),-,-,-,-,.,-,.,.
COC(=O)C1=C(C(=O)OC)[C@@H]2N(Cc3ccccc3)c3ccccc3[C@@]23C[C@@H](C(=O)OC)N(C(=O)c2ccc(Br)cc2)C3=N1,-,96,-,-,-,-,86,53
CCOC(=O)c1sc(NC(=O)C2CC2)cc1C,-,-,-,-,-,-,.,.
O=C(NC(=S)NNC(=O)c1cnccn1)c1ccc(Cl)cc1,-,69.2,-,?,-,-,-,47.7
COc1ccc(C2=NOC(C(=O)NCc3cccs3)C2)cc1 (centres undefined),-,-,-,-,-,-,.,.
O=C1CN(C(=O)NCCC(=O)NC2CCCCC2)c2ccccc2N1,-,-,-,-,-,-,.,.
FC(F)(F)Oc1ccc(NC(=S)Nc2ccc(OC(F)(F)F)cc2)cc1,-,79.4,-,-,-,-,-,.
COc1ccc(-c2nc(N)ncc2-c2csc(C)n2)c(O)c1OC,-,-,-,-,-,-,.,.
CCCN1CCc2c(sc(NC(=O)c3ccc(S(=O)(=O)N4CCN(C(=O)OCC)CC4)cc3)c2C(N)=O)C1,-,-,-,-,-,-,.,.
O=C(CSc1ccccc1)N(c1ccc(Br)cc1)c1nccs1,-,-,-,-,-,-,.,.
O=C(c1ccc(Cl)cc1Cl)N1CCc2ccccc21,-,-,-,-,-,-,.,.
COc1ccc(C(=O)C2CC2c2ccc3c(c2)OCO3)cc1 (centres undefined),-,-,-,-,-,-,.,.
CC(=O)Nc1ccc(Nc2c([N+](=O)[O-])c(=O)n(-c3ccccc3)c3ccccc23)cc1,-,61,-,-,-,-,-,.
O=C(c1ccc(F)cc1)C1CCN(C(=S)Nc2ccc(F)cc2)CC1,-,-,-,-,-,-,.,.
CC(/C=C1\SC(=S)N(CCC(=O)Nc2ccc(O)cc2)C1=O)=C\c1ccccc1,-,62,-,-,-,-,-,.
Cc1ccc(Cl)cc1N1CCN(Cc2nc3c(c(=O)[nH]c(=O)n3C)n2Cc2ccccc2F)CC1,-,51.1,-,-,-,.,-,77.2
COC(=O)c1ccccc1NC(=O)c1cc(-c2cccs2)on1,-,60,-,-,-,-,-,.
CCOc1ccc(N(C(=O)/C=C/C(=O)Nc2cc(C)on2)C(C(=O)NC2CCCC2)c2ccccc2C)cc1 (centres undefined),-,81.3,-,-,-,-,77.0,-
Cc1cccc(OCC(=O)Nc2ccccc2N2CCN(C(=O)C(C)C)CC2)c1C,-,100,-,-,-,-,-,.
O=C(COc1ccc(-c2ccccc2)cc1)N1CCN(S(=O)(=O)Cc2ccccc2)CC1,-,57,-,-,-,-,59,75
SMILES,697 NFkB inh,Mdm2-MdmX inh,Jurkat NFkB inh,aSyn UTR inh,Gli-Sufu antag,KLF5 inh,Mdm2 MdmX conf,Full FLuc ctr
CS(=O)(=O)N1CCN(C(=O)c2cc(-c3cccnc3)nc3ccc(Cl)cc23)CC1,-,-,-,-,-,-,.,.
Cc1ccc(C2C(C#N)=C(N)Oc3cc4c(cc32)OCO4)cc1 (centres undefined),-,55.4,-,-,-,-,65.2,63.9
COc1ccc(C(=O)Nc2nc3ccc(OC)cc3s2)cc1,-,-,-,-,-,-,.,.
O=C(Nc1ccccn1)c1ccc2nc(-c3ccccc3)c(-c3ccccc3)nc2c1,-,-,-,-,.,-,.,.
O=C(Oc1ccc(Cl)c2ccccc12)N1CCCCC1,-,-,-,-,-,-,.,.
CCOC(=O)c1ccc(NC(=O)CN(C)S(=O)(=O)c2ccc(Br)s2)cc1,-,-,-,-,-,-,.,.
N#CCCN1CCCN(CCC#N)CCN(CCC#N)CCCN(CCC#N)CC1,-,-,-,-,-,-,.,.
CCCCNc1c(-c2ccc(OC)c(SC(C)CC)c2)nc2ccc(C)cn12 (centres undefined),-,89,-,.,-,.,-,.
Cc1ccc(C(CC(=O)NCCCN(C)C)c2ccc(OC(C)C)cc2)cc1 (centres undefined),-,-,-,-,-,-,.,.
Nc1ccc(C(=O)OCCc2ccccc2)cc1,-,-,-,-,-,.,.,.
CC(C)C(C(=O)Nc1ccc(S(N)(=O)=O)cc1)N1C(=O)c2ccccc2C1=O (centres undefined),-,-,-,-,-,-,.,.
O=C(Cc1ccccc1)Nc1ccc(S(=O)(=O)N2CCOCC2)cc1,-,-,-,-,-,-,.,.
Oc1[nH]c2ccc(Br)cc2c1N=NC(=S)NCC1CCCO1 (centres undefined),-,67.9,-,-,-,-,52.6,48.2
O=C(NN=C(c1ccccc1)c1ccccn1)c1ccccc1,-,91.2,-,.,-,.,58.0,-
CCOC(=O)C1=C(N)n2c(s/c(=C/c3ccccc3)c2=O)=C(C(=O)OCC)C1c1ccccc1 (centres undefined),-,51,-,-,.,-,-,.
OCc1ccc(O)c2ncccc12,-,85.6,-,65.6,-,-,81.6,42.6
C=CCNC(=S)NNC(=O)CCC(O)CCCCC (centres undefined),-,54.3,-,-,-,-,-,.
